High-throughput results (PubChem)
A selection: hits, their analogues and other compounds. The true share with any hit is near 7.7%.
PD-1 reverse act: activators reversing PD-1 mediated T-cell inhibition, primary screen, luminescence, primary human CD4 T cells, PD-L1 beads; 29,000 tested, under 10 active; AID 2316, 2010; CellTiter-Glo 96 h; activation, % (concentration not given with the values); call rule not given here;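 also: 0% = median vehicle wells and 100% = positive control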
NOMO-1 viab: NOMO-1 AML cell viability reduction, primary screen, STK33 inhibitor project, CellTiter-Glo luminescence. NOMO-1 AML viability, 72 h. 7.5% of 37,000 active. inhibition, % (no concentration beside the values); in the data active = inhibition above about 80%; inconclusive = no clear call, values can overlap the other calls
Shh pathway inh: Hedgehog pathway signaling inhibitors, primary screen, luminescence, Shh-LIGHT2 cells, Gli-luciferase; Shh-LIGHT2 Gli-luciferase reporter, 30 h; inhibition, % (test concentration not listed); 2.1% of 22,000 active;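 active = mean inhibition across valid replicates above about 65%, limit read from the data; inconclusive = mean under the limit, yet half or more replicates past it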;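 also: pathway switched on by Shh-conditioned medium diluted 1 in 25 in low serum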
The depositor's hits bear a star; ? = inconclusive; . = no result given.

SMILES	PD-1 reverse act	NOMO-1 viab	Shh pathway inh
Cc1sc(NC(=O)COc2ccc(Cl)cc2Br)c(C(N)=O)c1C	3	14	.
O=C(Nc1cccc(-c2nc3ccccc3c(=O)o2)c1)C1CCCCC1	1	15	-19
COc1ccccc1Nc1nc(N)nc(CSc2nc3ccccc3s2)n1	0	13	.
COC(=O)COc1ccc(C2NC(=S)NC(C)=C2C(=O)OC)cc1 (configuration not stated)	.	89*	.
COc1ccc(N=Cc2c(O)ccc3oc4c(c23)CCCC4)cc1	0	99*	0
CS(=O)(=O)N(CC(=O)Nc1ccccc1C(=O)O)c1ccc(F)cc1	1	9	.
CCOC(=O)c1c(NC(=O)c2nn(CC)cc2Br)c(C#N)nn1-c1ccccc1	0	9	.
CC(C)NC(=O)N(C)C[C@H]1Oc2ccc(NC(=O)Nc3ccc(C(F)(F)F)cc3)cc2CC(=O)N([C@@H](C)CO)C[C@H]1C	-5	114*	10
C=C1C(=O)O[C@H]2[C@H]1[C@@H](OC(=O)/C(C)=C\C)C[C@]1(C)O[C@@H]1[C@H]1O[C@H]1C(=C)[C@H]2O	-25	121*	31
C[C@H]1CN([C@@H](C)CO)C(=O)c2cc(NC(=O)Cc3cn(C)c4ccccc34)ccc2O[C@@H]1CN(C)C(=O)Nc1cccc2ccccc12	-1	5	.
C[C@@H]1CCCCO[C@H](CN(C)C(=O)Nc2ccc(C(F)(F)F)cc2)[C@@H](C)CN([C@H](C)CO)C(=O)c2cc(NS(=O)(=O)c3cccs3)ccc2O1	0	52	.
CC(C)C1NC(=O)/C(=C/c2cnc[nH]2)NC1=O (configuration not stated)	.	.	-49
O=C(CSc1nc2ccccc2nc1N1CCCC1)Nc1ccccc1	-2	43	-26
CO[C@@H]1C=C[C@@]23c4cc5c(cc4CN(CC2O)[C@H]3C1)OCO5 (some centres not stated)	-1	113*	88*
C[C@@H]1CCCCO[C@@H](CN(C)C(=O)Nc2ccc(C(F)(F)F)cc2)[C@@H](C)CN([C@H](C)CO)C(=O)c2cc(NS(=O)(=O)c3cccs3)ccc2O1	-8	114*	83*
Cc1c(Br)c([N+](=O)[O-])nn1CC(=O)Nc1cc(F)ccc1F	0	3	.
Cc1cc(I)ccc1NC(=O)Cn1cc([N+](=O)[O-])cn1	2	19	.
C[C@@H]1CN([C@@H](C)CO)C(=O)c2cccc(NC(=O)c3nc4ccccc4s3)c2O[C@H]1CN(C)S(=O)(=O)c1ccc(Cl)cc1	-3	93*	-14
CC1(C)CC(C)(c2ccccc2)c2cc(SC#N)ccc2N1 (configuration not stated)	-5	114*	108*
C[C@@H]1CN([C@@H](C)CO)C(=O)c2cc(NC(=O)Nc3ccc(F)cc3)ccc2O[C@H]1CN(C)C(=O)Nc1ccc(F)cc1	-1	-19	-1
Cc1noc(C)c1S(=O)(=O)N(C)C[C@H]1Oc2ccc(NC(=O)Nc3ccccc3)cc2CC(=O)N([C@@H](C)CO)C[C@@H]1C	-1	29	-9
Cc1cc(C)cc(NC(=O)CSc2nnc(-c3ccncc3)n2C)c1	1	-6	.
C[C@H]1CN([C@@H](C)CO)C(=O)Cc2cc(NC(=O)CCN3CCOCC3)ccc2O[C@H]1CN(C)Cc1ccc(C(=O)Nc2ccccc2N)cc1	-3	132*	.
CCCC1=NN(C(=O)/C=C/c2cccs2)C(=O)C1Cc1c(F)cccc1Cl (configuration not stated)	-1	52	.
CC(C)n1cnc2c(Nc3cccc(Cl)c3)nc(NCCO)nc21	7	31	75*
SMILES	PD-1 reverse act	NOMO-1 viab	Shh pathway inh
Cc1sc(NC(=O)c2cc(-c3cccnc3)nc3ccccc23)c(C(=O)NC2CCCCC2)c1C	.	98*	.
CC(C)Cn1c(=S)[nH]c2ccccc2c1=O	-2	37	-22
COC(=O)C1=C(NC(=O)c2cccc(Cl)c2)CCS1	0	22	-27
COc1cccc2cc(-c3nnc(SCC(=O)Nc4cccc(F)c4)n3C)oc12	-1	12	.
Cc1ccc(NC(=S)C(C#N)C(N)=O)cc1Cl (configuration not stated)	-7	108*	39
Cc1cc(C(=O)Nc2cccc3c2O[C@@H](CN(C)Cc2ccc(C(=O)Nc4ccccc4N)cc2)[C@H](C)CN([C@H](C)CO)C3=O)n(C)n1	0	72	.
CCCCc1ccc2nc(NC(=O)OC)[nH]c2c1	.	120*	41
COc1ccc(NC(=O)Nc2ccc(OC)c(OC)c2)cc1OC	0	32	1
OCCOCCN1CCN(C(c2ccccc2)c2ccc(Cl)cc2)CC1 (configuration not stated)	2	10	23
C[C@@H]1CN([C@H](C)CO)C(=O)c2cccc(NC(=O)c3cnccn3)c2O[C@H]1CN(C)Cc1ccc(C(=O)Nc2ccccc2N)cc1	0	?	.
C[C@@H]1CN([C@@H](C)CO)C(=O)c2cccc(NC(=O)c3ccc(-c4nccs4)cc3)c2O[C@H]1CN(C)Cc1ccc(Oc2ccccc2)cc1	-1	111*	28
C[C@@H]1CN([C@@H](C)CO)C(=O)c2cccc(NS(=O)(=O)c3ccc(Cl)cc3)c2O[C@@H]1CN(C)Cc1ccc(C(=O)Nc2ccccc2N)cc1	-5	128*	.
COc1ccc(-c2nnc(SCC(=O)Nc3ccc(Br)c(C)c3C)n2C)cc1	-1	22	.
O=[N+]([O-])c1nn(-c2ccc(Cl)cc2)n(O)c1=NCc1ccccn1	-8	112*	.
COc1cccc(Cc2nnc(-c3ccc(-c4cccs4)s3)o2)c1	0	9	60
C[C@H](CO)N1C[C@H](C)[C@@H](CN(C)Cc2ccc(-c3ccccc3)cc2)Oc2ccc(NC(=O)C3CCCCC3)cc2C1=O	0	29	.
Cc1ccc([N+](=O)[O-])cc1N(CC(=O)O)S(C)(=O)=O	1	2	.
COc1ccc(Cl)cc1NC(=O)CSc1nnc(-c2ccccc2)n1-c1ccc(C)cc1	-1	40	.
C[C@@H]1CN([C@@H](C)CO)C(=O)Cc2cc(NC(=O)Nc3ccc(F)cc3)ccc2O[C@@H]1CN(C)Cc1ccc(C(F)(F)F)cc1	-6	113*	22
Cc1ccc(Nc2nc(Nc3ccc(C)cc3)nc(Sc3nnc(C)s3)n2)cc1	-3	20	.
Cc1ccc(S(=O)(=O)Nc2cccc3c2O[C@@H](CN(C)Cc2ccc(C(=O)Nc4ccccc4N)cc2)[C@H](C)CN([C@H](C)CO)C3=O)cc1	-1	72	.
COc1ccc(NC(=O)Nc2cccc3c2O[C@H](CN(C)Cc2ccc4c(c2)OCO4)[C@H](C)CN([C@@H](C)CO)C3=O)cc1	0	6	6
